Assay results: ChEMBL document CHEMBL3433997, “St. Jude Leishmania screening dataset” (2016)
Values joined by “and” are separate entries in the source; they are usually repeats but may differ in a detail not shown here. Identical values can stand only once.

Key:
Format in all cases: functional
[1] = biological target: Solute carrier family 2, facilitated glucose transporter member 1 (Homo sapiens) (UniProt P11166); experiment: ST_JUDE_LEISH: Cytotoxicity at 2uM final concentration against transgenic Leishmania Mexicana promastigotes LmGLUT1 that are glucose transport deficient and complemented with the human glucose transporter GLUT1. Activity is measured by DNA content using SYBR green in vitro
Sequence of Solute carrier family 2, facilitated glucose transporter member 1 (Homo sapiens) (P11166 whole entry): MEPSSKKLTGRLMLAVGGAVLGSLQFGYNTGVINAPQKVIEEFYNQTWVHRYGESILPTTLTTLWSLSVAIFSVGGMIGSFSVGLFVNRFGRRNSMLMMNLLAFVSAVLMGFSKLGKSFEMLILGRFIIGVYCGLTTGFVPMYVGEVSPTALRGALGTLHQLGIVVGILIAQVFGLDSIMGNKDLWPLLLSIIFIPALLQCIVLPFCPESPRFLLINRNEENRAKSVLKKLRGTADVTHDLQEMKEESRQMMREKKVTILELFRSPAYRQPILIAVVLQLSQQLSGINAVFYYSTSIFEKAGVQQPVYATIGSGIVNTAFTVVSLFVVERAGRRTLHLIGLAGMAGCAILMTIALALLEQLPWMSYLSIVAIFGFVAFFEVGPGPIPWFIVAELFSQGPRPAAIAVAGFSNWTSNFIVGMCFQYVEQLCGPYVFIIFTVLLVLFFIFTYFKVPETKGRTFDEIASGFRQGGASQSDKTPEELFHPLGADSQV

[2] = biological target: Hexose transporter 1 (Plasmodium falciparum) (UniProt O97467); experiment: ST_JUDE_LEISH: Cytotoxicity at 2uM final concentration against transgenic Leishmania Mexicana promastigotes LmPfHT that are glucose transport deficient and complemented with the Plasmodium falciparum hexose transporter. Activity is measured by DNA content using SYBR green in vitro
[3] = biological target: Glucose transporter (Leishmania mexicana) (UniProt O61059); experiment: ST_JUDE_LEISH: Cytotoxicity at 2uM final concentration against transgenic Leishmania Mexicana promastigotes LmGT2 that are glucose transport deficient and complemented with the L. Mexicana glucose transporter 2. Activity is measured by DNA content using SYBR green in vitro

Row | SMILES | inhibition [1] | inhibition [2] | inhibition [3]
1 | O=C(/C=C/c1ccc(Cl)c(Cl)c1)NCc1ccc(CN2CCC(c3c[nH]c4ccccc34)CC2)cc1 | 2.64% | 2.44% | 0.41%
2 | Cc1[nH]c2ccccc2c1C1=CCN(CCCCCNC(=O)/C=C/c2ccc(Cl)c(Cl)c2)CC1 | 5.3% | 5.72% | 5.48%
3 | CC[C@H]1CN2CC[C@H]1C[C@H]2[C@H](O)c1cc(N2CCCC2)nc2ccc(OC)cc12 | -0.2% | -1.79% | 0.03%
4 | O=C(NC1CCC(CN2CCC(c3c[nH]c4ccccc34)CC2)CC1)c1cc(-c2ccc(F)cc2F)ccc1O (configuration not stated) | 0.76% | 0.13% | 0.42%
5 | O=C(NC1CCC(CN2CCC(c3c[nH]c4ccccc34)CC2)CC1)C1(O)c2ccccc2-c2ccccc21 (configuration not stated) | 1.4% | 2.05% | 2.03%
6 | O=C(NC1CCC(CN2CCC(c3c[nH]c4ccccc34)CC2)CC1)c1cc2ccccc2o1 (configuration not stated) | 2.54% | 0.9% | -2.2%
7 | COC(=O)c1ccc(CC(C)NCC(O)c2cccc(C(F)(F)F)c2)c(Cl)c1 (configuration not stated) | 2.55% | 2.18% | 3.39%
8 | CN1CCC(COC(=O)C(O)(c2ccccc2)c2ccccc2)C1 (configuration not stated) | 2.1% | -0.69% | -0.38%
9 | CC[C@H]1CN2CC[C@H]1C[C@H]2[C@H](O)c1ccnc2ccc(OC)cc12 | -0.16% | 0.87% | 0.32%
10 | CCOC(=O)c1c(C)n(C2CCCCC2)c2cc(Br)c(O)cc12 | -0.53% | -0.38% | -0.74%
11 | Cc1cc(N(C)C2CCN(C)CC2)nc(Nc2ccc(Br)cc2)n1 | 3.64% | 6.94% | 1.93%
12 | O=C(C=Cc1ccccc1C(F)(F)F)NC1CCC(CN2CCC(c3c[nH]c4ccccc34)CC2)CC1 (configuration not stated) | 8.82% and 9.04% | 5.1% and 5.78% | 5.23% and 4.7%
13 | CC[C@H]1CN2CC[C@@H]1C[C@H]2[C@H](O)c1cc(N2CCCC(C)(C)C2)nc2ccc(OC)cc12 | 0.42% | -0.61% | 0.37%
14 | O=C(O)c1ccc2nc(-c3ccc(-c4ccccc4)cc3)n(C3CCN(Cc4ccc(-c5ncc[nH]5)cc4)CC3)c2c1 | 9.41% | 8.89% | 8.84%
15 | Brc1cnc(NC2=NCCN2)c(Br)c1 | 2.63% | 3.41% | 3.27%
16 | Cc1cc(NC(=O)[C@@H](Nc2ccc(C#N)c3ccccc23)C2CCCCC2)ccc1F | -1.97% | -0.16% | -0.25%
17 | CC(Cc1ccc(NC(=O)[C@@H](C)NCCc2cccc(Cl)c2)cc1)NCCc1cccc(Cl)c1 (some centres not stated) | 0.67% | 2.55% | 2.1%

Row | SMILES | inhibition [1] | inhibition [2] | inhibition [3]
18 | CC[C@H]1CN2CC[C@@H]1C[C@H]2[C@H](O)c1cc[n+]([O-])c2ccc(OC)cc12 | -2.84% | -0.91% | -1.06%
19 | c1ccc2c(NCCCCCCCCCNc3c4ccccc4nc4ccccc34)c3ccccc3nc2c1 | 3.03% | 6.11% | 2.42%
20 | Cc1ccc(C)c(C=CC(=O)NC2CCC(CN3CCC(c4c[nH]c5ccccc45)CC3)CC2)c1 (configuration not stated) | 1.09% and 15% | 1.99% and 11.5% | 1.04% and 10.2%
21 | COc1ccc(OC)c(C(O)CNC(C)C)c1 (configuration not stated) | 1.92% | 2.47% | 0.42%
22 | O=C(NC1CCN(CCc2c[nH]c3ccc(F)cc23)CC1)c1ncc(-c2ccccc2)[nH]1 | 4.04% | 4.4% | 3.98%
23 | CS(=O)(=O)Nc1ccc2[nH]cc(C3CCN(CC4CCC(NC(=O)/C=C/c5ccccc5Cl)CC4)CC3)c2c1 (configuration not stated) | -1.96% | 1.23% | -0.23%
24 | COc1ccc(CN2CCN(CCOC(c3ccccc3)c3ccc(Cl)cc3)CC2)c(O)c1 (configuration not stated) | 9.85% | 10.7% | 6.46%
25 | O=C(C=Cc1ccc(F)c(Br)c1)NC1CCC(CN2CCC(c3c[nH]c4ccccc34)CC2)CC1 (configuration not stated) | 0.26% and 5.78% | -0.2% and 4.24% | -1.48% and 3.84%
26 | CCCCCCCc1cc(O)c2c3c(c(=O)oc2c1)CN(C)CC3 | 10.7% | 11.3% | 10.7%
27 | O=C(/C=C/c1ccc(Cl)c(Cl)c1)NCCCCCN1C2CCC1CC(c1c[nH]c3ccc(O)cc13)C2 (configuration not stated) | 0.54% and -0.84% | 2.4% and -2.77% | -3.07% and -2.2%
28 | CC[C@@]1(O)C(=O)OCc2c1cc1n(c2=O)Cc2c-1nc1cc3c(cc1c2CN1CCOCC1)OCO3 | 51.3% | 76.7% | 71.6%
29 | CCC(C)CN1CCC(N(C)c2cc(NC(=O)c3ccc(F)cc3)ccn2)CC1 (configuration not stated) | -0.37% | 0.64% | 2.38%
30 | CN(C)c1cccc(NC(=O)NC2N=C(c3ccccc3)c3ccccc3N(CC(=O)N(C)c3ccccc3)C2=O)c1 (configuration not stated) | 6.38% | 4.22% | 2.42%
31 | O=C(/C=C/c1ccc(Cl)c(Cl)c1)N1CCC(CN2CCC(c3c(-c4ccccc4)[nH]c4ccccc34)CC2)CC1 | -1.32% | 1.74% | 0.62%
32 | CC[C@H]1CN2CC[C@@H]1C[C@H]2[C@H](O)c1cc(N2CCC(c3ccccc3)CC2)nc2ccc(OC)cc12 | 8.84% | 6.56% | 2.67%
33 | O=C(/C=C/c1ccc(Cl)c(Cl)c1)NC1C2CCC1CC(CN1CCC(c3c[nH]c4ccccc34)CC1)C2 (configuration not stated) | 3.31% | 4.24% | 2.44%
34 | CC(C)CNCc1ccc(-c2ccc(CN(C(=O)NC3CCCCC3)C3CCN(Cc4ccccc4)CC3)cc2)cc1 | 7.16% | 3.25% | 6.77%
